{"source": "PubChem BioAssay AID1508600", "about": "(Functional Genomics Laboratory (NCATS/FGL), 2020)", "note": "In all, about 53,000 sequences went through this assay and about 3,700 (7%) were called active. This is one part of a sample in which actives are shown more often than they occur. Unmarked numbers belong to inactive results.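 How the source made its calls: active means gene knockdowns whose robust z-score for IL-1 alpha signal is at least 2 or at most -2, so actives lie on both sides; inactive means the rest.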", "data": [{"test": "Components of the Cytosolic LPS Sensing Pathway: Gene Identification via Genome-wide siRNA Screen;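 further: robust z of the log signal after scaling to non-targeting control siRNA wells of the plate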", "conditions": "RAW264.7 macrophages, IL-1a HTRF, actives lie on both sides, screened at 100 nM (by protocol), cells primed 5 h with Pam3CSK4 first", "in_short": "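IL-1a HTRF of supernatants after 24 hour LipidA transfection of Pam3CSK4-primed (5 hours) RAW264.7 cells, 48h post-siRNA transfection (100 nM). Scores: percent of plate negative-control median, then log-based robust z-score.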", "values": [{"sequence": "CCCUUCUUCGGGUUUUAACTT against Kcna3", "z-score": "3.08 (active)"}, {"sequence": "GCGCAAUAAUCAGACGGUUTT against Zhx2", "z-score": -0.624}, {"sequence": "GGAGCACUUGUGGAUCAAUTT against Efhd1", "z-score": 1.03}, {"sequence": "CCUACGACCUGAAGAUAGCTT against Dscc1", "z-score": -0.124}, {"sequence": "GGCCAUCUCCUUCAACUAUTT against Ugt2a1", "z-score": 1.24}, {"sequence": "GCAGACAACUAGACAUACATT against Selenok", "z-score": -0.42}, {"sequence": "CCGGGUAGUGAGUAAGCUUTT against Neu2", "z-score": "-3.51 (active)"}, {"sequence": "GCGGAUCUGCUUUUUGCACTT against Ttc14", "z-score": -0.105}, {"sequence": "GGAUGAACCACCAUAUGUGTT against Olfr1188", "z-score": "4.69 (active)"}, {"sequence": "GCUGCACAUUGUCCAUUAUTT against Car12", "z-score": "2.3 (active)"}, {"sequence": "GGAGUUACGUAGAACUACCTT against Adam25", "z-score": 0.543}, {"sequence": "GGAUUCUGAGUGUACGUUUTT against Zfp28", "z-score": 0.0227}, {"sequence": "GGUCUAGAGUUACCAUUCATT against Aqp9", "z-score": -0.954}, {"sequence": "GGCAUCUUAUGGCCUAAAATT against Rnf31", "z-score": -1.08}, {"sequence": "GGGAAAAUGCGAUUCAUGATT against P2ry14", "z-score": -0.774}, {"sequence": "GGAUCCUGCAUAUCUCAAATT against Mrps18c", "z-score": 0.186}, {"sequence": "GGAGUAGAUUUAAAAGGCATT against 4933440M02Rik", "z-score": 0.145}, {"sequence": "GCCAGCUACCGAGUCUAUUTT against Tkt", "z-score": "2.8 (active)"}, {"sequence": "GGGUGAUAGCAAGACACAGTT against Olfr720", "z-score": 1.06}, {"sequence": "GCAGAAGGUACUACUAUCGTT against Rcsd1", "z-score": 0.669}, {"sequence": "GGGACUGCAUACUUAAGUUTT against Amacr", "z-score": 1.31}, {"sequence": "GCUUCUAACUCUGUGAGGGTT against Defb29", "z-score": "-2.8 (active)"}, {"sequence": "GGCAGACGGUAAUAAACAUTT against Ralgapb", "z-score": -1.08}, {"sequence": "GCACUUUAAGAUCAACCGGTT against Bcar3", "z-score": 0.521}, {"sequence": "GGACUUCUUAACCGCCCUGTT against Sirt5", "z-score": 0.355}, {"sequence": "GGCAGAGAAAAGGACCUUUTT against Mcts2", "z-score": -1.32}, {"sequence": "CGUGCUAAACCAAGACUUATT against Lyplal1", "z-score": 1.25}, {"sequence": "GGAUCAAAUUACAGAUCUUTT against Eef1e1", "z-score": 1.81}, {"sequence": "GGACAGUGUGUUUUCUUGUTT against Ankle1", "z-score": 0.551}, {"sequence": "GCACAGGACUGAUGCUAAGTT against Wdr91", "z-score": "2.92 (active)"}]}]}
